Results on 34 molecules are retold here after PubChem BioAssay (NCATS).

Structures are written as SMILES. Results filed as inconclusive are left out. Unmarked numbers belong to inactive results. Calls of active or inactive are those of the source. Calls come from the whole dose curve; as a rule, active = well fitted cell-killing curve with a large enough effect; inconclusive = small, poorly fitted or top-dose-only effect, or effect the other way; inactive = no such curve, though single readings can be large or run the other way.
Note: nearly all actives have a fitted effect of over 30% in size.
Potency is the fitted concentration of half-maximal effect.

The nature of the first assay: Quantitative High-Throughput drug screen in 47 multiple myeloma cell lines against the NCATS MIPE library collection: PCM6_Riken cell viability assay (AID 1919870).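 For viability (% of control): 100% = DMSO-only wells and 0% = media-only wells.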 Particulars: CellTiter-Glo ATP, 48 h; series mostly up to 45.8 µM; viability (% of control): at the top concentration. An outline of the steps:
(§1)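 Inhibition of viability over 48 h was scored by ATP content (CellTiter-Glo) in 500-cell wells. Zero and full viability were defined by media-only and DMSO-only wells.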
Consider `CN(C)CCOC(c1ccccc1)c1ccccc1`, for which the Potency was 8.33 µM (active).
Same read-out and setting: the value for `O=C1Cc2cc(CCN3CCN(c4nsc5ccccc45)CC3)c(Cl)cc2N1` was 18.7 µM (active).
With `CCc1cccc2c3c([nH]c12)C(CC)(CC(=O)O)OCC3` (configuration not stated), the “viability (% of control)” value is 137%.
As to `CN1CCN(CCCN2c3ccccc3Sc3ccc(Cl)cc32)CC1`, the Potency was 8.33 µM (active).
Still for that read-out and setting: in the case of `CC#C[C@]1(O)CC[C@H]2[C@@H]3CCC4=CC(=O)CCC4=C3[C@@H](c3ccc(N(C)C)cc3)C[C@@]21C` it was 0.743 µM (active); in that of `CN1CCC(=C2c3ccccc3C=Cc3ccccc32)CC1`, 18.7 µM (active).
As for `NCCc1cnc[nH]1`, the “viability (% of control)” value is 137%.
As for `CS(=O)(=O)CCNCc1ccc(-c2ccc3ncnc(Nc4ccc(OCc5cccc(F)c5)c(Cl)c4)c3c2)o1`, the Potency was 1.18 µM (active).
Turning to `Cn1c(=O)c2c(ncn2C)n(C)c1=O`, the “viability (% of control)” value is 114%.
For `CN1CCC(=C2c3ccccc3CC(=O)c3sccc32)CC1`, the Potency was 14.8 µM (active).
Still for that read-out and setting: in the case of `COc1cc2nc(N3CCN(C(=O)c4ccco4)CC3)nc(N)c2cc1OC` it was 7.43 µM (active).
With `CC(C)NCC(O)COc1ccc(CCOCC2CC2)cc1` (configuration not stated), the “viability (% of control)” value was 96.1%.
`C[C@](N)(Cc1ccc(O)c(O)c1)C(=O)O`: the “viability (% of control)” value is 74%.
For the molecule `CC[C@@]1(O)C(=O)OCc2c1cc1n(c2=O)Cc2cc3c(CN(C)C)c(O)ccc3nc2-1`, the Potency is 1.66 µM (active).
`NC(=O)NO`: the Potency is 2.35 µM (active).
For the molecule `CC[N+](CC)(CC)CCOc1cccc(OCC[N+](CC)(CC)CC)c1OCC[N+](CC)(CC)CC`, the “viability (% of control)” value was 113%.
With `O=c1[nH]cc(F)c(=O)[nH]1`, the Potency was 10.5 µM (active).
The same measure, in the same setting: the value for `NC12CC3CC(CC(C3)C1)C2` was 3.32 µM (active); that for `Cn1cnc2c1c(=O)[nH]c(=O)n2C` was 16.6 µM (active).
Turning to `CN1C2CCC1CC(OC(=O)C(CO)c1ccccc1)C2` (configuration not stated), the “viability (% of control)” value is 100%.
Regarding `CN(C)C(=O)C(CCN1CCC(O)(c2ccc(Cl)cc2)CC1)(c1ccccc1)c1ccccc1`, the Potency was 20.9 µM (active).
With `CC(=O)OCC(CCn1cnc2cnc(N)nc21)COC(C)=O`, the “viability (% of control)” value is 114%.
For `O=C(Nc1ccc([N+](=O)[O-])cc1Cl)c1cc(Cl)ccc1O`, the Potency is 1.32 µM (active).
For the molecule `COc1cc2c(c(OC)c1OC)-c1ccc(OC)c(=O)cc1[C@@H](NC(C)=O)CC2`, the “viability (% of control)” value was 32.4%.
The same measure, in the same setting: in the case of `NCCCCCC(=O)O` it was 129%; in that of `CCN1CCCC1CNC(=O)c1cc(S(=O)(=O)CC)c(N)cc1OC` (configuration not stated), 135%; in that of `Clc1ccc2nsnc2c1NC1=NCCN1`, 134%.
In the case of `CN(Cc1cnc2nc(N)nc(N)c2n1)c1ccc(C(=O)N[C@@H](CCC(=O)O)C(=O)O)cc1`, the Potency was 0.105 µM (active).
As to `CN(C)CCCN1c2ccccc2CCc2ccc(Cl)cc21`, the Potency was 0.469 µM (active).

The nature of the next assay: Quantitative High-Throughput drug screen in 47 multiple myeloma cell lines against the NCATS MIPE library collection: RPMI8226_ATCC cell viability assay (AID 1919871). Particulars: RPMI8226 myeloma viability, CellTiter-Glo ATP luminescence, 48 h; series mostly up to 45.8 µM; viability (% of control): at the top concentration. In short, it runs like this:
as §1
Take `CN(C)CCOC(c1ccccc1)c1ccccc1`: the “viability (% of control)” value was 113%.
For the molecule `O=C1Cc2cc(CCN3CCN(c4nsc5ccccc45)CC3)c(Cl)cc2N1`, the Potency was 20.9 µM (active).
Regarding `CCc1cccc2c3c([nH]c12)C(CC)(CC(=O)O)OCC3` (configuration not stated), the “viability (% of control)” value was 125%.
With `CC#C[C@]1(O)CC[C@H]2[C@@H]3CCC4=CC(=O)CCC4=C3[C@@H](c3ccc(N(C)C)cc3)C[C@@]21C`, the Potency was 3.72 µM (active).
Turning to `CS(=O)(=O)CCNCc1ccc(-c2ccc3ncnc(Nc4ccc(OCc5cccc(F)c5)c(Cl)c4)c3c2)o1`, the Potency was 26.4 µM (active).
On to `Cn1c(=O)c2c(ncn2C)n(C)c1=O`, for which the “viability (% of control)” value was 105%.
For `CN1CCC(=C2c3ccccc3CC(=O)c3sccc32)CC1`, the “viability (% of control)” value is 118%.
The same measure, in the same setting: in the case of `CC(C)NCC(O)COc1ccc(CCOCC2CC2)cc1` (configuration not stated) it was 101%.
For the molecule `CC[C@@]1(O)C(=O)OCc2c1cc1n(c2=O)Cc2cc3c(CN(C)C)c(O)ccc3nc2-1`, the Potency was 14.8 µM (active).
Same read-out and setting: the value for `NC(=O)NO` was 3.72 µM (active).
Take `CC[N+](CC)(CC)CCOc1cccc(OCC[N+](CC)(CC)CC)c1OCC[N+](CC)(CC)CC`: the “viability (% of control)” value is 83.6%.
For the molecule `O=c1[nH]cc(F)c(=O)[nH]1`, the Potency was 0.235 µM (active).
For `NC12CC3CC(CC(C3)C1)C2`, the Potency is 0.833 µM (active).
`Cn1cnc2c1c(=O)[nH]c(=O)n2C`: the Potency was 20.9 µM (active).
As to `CC(C)(Oc1ccc(C2CC2(Cl)Cl)cc1)C(=O)O` (configuration not stated), the “viability (% of control)” value is 124% [at 92.2 µM].
For the molecule `O=C(c1ccc(F)cc1)C1CCN(CCn2c(=O)[nH]c3ccccc3c2=O)CC1`, the Potency was 5.26 µM (active).
Take `CN1C2CCC1CC(OC(=O)C(CO)c1ccccc1)C2` (configuration not stated): the “viability (% of control)” value is 112%.
`CN(C)C(=O)C(CCN1CCC(O)(c2ccc(Cl)cc2)CC1)(c1ccccc1)c1ccccc1`: the Potency was 20.9 µM (active).
As to `CC(=O)OCC(CCn1cnc2cnc(N)nc21)COC(C)=O`, the “viability (% of control)” value is 144%.
In the case of `O=C(Nc1ccc([N+](=O)[O-])cc1Cl)c1cc(Cl)ccc1O`, the Potency was 1.05 µM (active).
As to `NCCCCCC(=O)O`, the “viability (% of control)” value is 110%.
Consider `CCN1CCCC1CNC(=O)c1cc(S(=O)(=O)CC)c(N)cc1OC` (configuration not stated), for which the “viability (% of control)” value is 106%.
Consider `COC(=O)Nc1nc2ccc(C(=O)c3cccs3)cc2[nH]1`, for which the Potency is 0.526 µM (active).
Turning to `CN(C)CCCN1c2ccccc2CCc2ccc(Cl)cc21`, the Potency was 16.6 µM (active).
On to `CC(C)Cc1ccc(C(C)C(=O)O)cc1` (configuration not stated), for which the “viability (% of control)” value is 103% [at 23.2 µM].

The nature of the next assay: Quantitative High-Throughput drug screen in 47 multiple myeloma cell lines against the NCATS MIPE library collection: OPM2_DSMZ cell viability assay (AID 1919872). The following applies: OPM2 myeloma viability, CellTiter-Glo ATP luminescence, 48 h; series mostly up to 45.8 µM; viability (% of DMSO): at the top concentration. An outline of the steps:
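Viability readout: CellTiter-Glo luminescence following 5 min room-temperature incubation with reagent. Prior exposure: 48 h, 37C, humidified 5% CO2, 500 cells per well.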
Background: Cellular ATP, detected with luciferase, serves as a proxy for viable cell number.
`CN(C)CCOC(c1ccccc1)c1ccccc1`: the “viability (% of DMSO)” value was 119%.
The same measure, in the same setting: the value for `CCc1cccc2c3c([nH]c12)C(CC)(CC(=O)O)OCC3` (configuration not stated) was 91.5%.
`CN1CCN(CCCN2c3ccccc3Sc3ccc(Cl)cc32)CC1`: the “viability (% of DMSO)” value is 92.4%.
Turning to `CC#C[C@]1(O)CC[C@H]2[C@@H]3CCC4=CC(=O)CCC4=C3[C@@H](c3ccc(N(C)C)cc3)C[C@@]21C`, the Potency is 1.18 µM (active).
Take `CN1CCC(=C2c3ccccc3C=Cc3ccccc32)CC1`: the “viability (% of DMSO)” value was 88%.
As for `CN(C)c1nc(N(C)C)nc(N(C)C)n1`, the “viability (% of DMSO)” value was 101%.
Regarding `CS(=O)(=O)CCNCc1ccc(-c2ccc3ncnc(Nc4ccc(OCc5cccc(F)c5)c(Cl)c4)c3c2)o1`, the Potency is 16.6 µM (active).
As to `Cn1c(=O)c2c(ncn2C)n(C)c1=O`, the “viability (% of DMSO)” value is 96.4%.
Consider `CC(C)NCC(O)COc1ccc(CCOCC2CC2)cc1` (configuration not stated), for which the “viability (% of DMSO)” value is 103%.
On to `C[C@](N)(Cc1ccc(O)c(O)c1)C(=O)O`, for which the Potency is 7.43 µM (active).
For the molecule `CC[C@@]1(O)C(=O)OCc2c1cc1n(c2=O)Cc2cc3c(CN(C)C)c(O)ccc3nc2-1`, the Potency was 16.6 µM (active).
On the same count and under the same terms, the value for `NC(=O)NO` was 6.62 µM (active); that for `CC[N+](CC)(CC)CCOc1cccc(OCC[N+](CC)(CC)CC)c1OCC[N+](CC)(CC)CC` was 0.118 µM (active).
On to `O=c1[nH]cc(F)c(=O)[nH]1`, for which the “viability (% of DMSO)” value is 110%.
Still for that read-out and setting: in the case of `NC12CC3CC(CC(C3)C1)C2` it was 96.9%.
Turning to `Cn1cnc2c1c(=O)[nH]c(=O)n2C`, the Potency was 20.9 µM (active).
With `CC(C)(Oc1ccc(C2CC2(Cl)Cl)cc1)C(=O)O` (configuration not stated), the “viability (% of DMSO)” value is 119% [at 92.2 µM].
Still for that read-out and setting: the value for `O=C(c1ccc(F)cc1)C1CCN(CCn2c(=O)[nH]c3ccccc3c2=O)CC1` was 110%.
Consider `CN1C2CCC1CC(OC(=O)C(CO)c1ccccc1)C2` (configuration not stated), for which the “viability (% of DMSO)” value was 101%.
`CN(C)C(=O)C(CCN1CCC(O)(c2ccc(Cl)cc2)CC1)(c1ccccc1)c1ccccc1`: the Potency is 18.7 µM (active).
With `CC(=O)OCC(CCn1cnc2cnc(N)nc21)COC(C)=O`, the “viability (% of DMSO)” value was 111%.
With `O=C(Nc1ccc([N+](=O)[O-])cc1Cl)c1cc(Cl)ccc1O`, the Potency is 1.32 µM (active).
On to `COc1cc2c(c(OC)c1OC)-c1ccc(OC)c(=O)cc1[C@@H](NC(C)=O)CC2`, for which the “viability (% of DMSO)” value is 0.225%.
The same measure, in the same setting: the value for `NCCCCCC(=O)O` was 102%.
As to `CCN1CCCC1CNC(=O)c1cc(S(=O)(=O)CC)c(N)cc1OC` (configuration not stated), the “viability (% of DMSO)” value was 97.5%.
On the same count and under the same terms, in the case of `Clc1ccc2nsnc2c1NC1=NCCN1` it was 105%.
Consider `COC(=O)Nc1nc2ccc(C(=O)c3cccs3)cc2[nH]1`, for which the Potency was 0.0118 µM (active).
As to `CC(C)Cc1ccc(C(C)C(=O)O)cc1` (configuration not stated), the “viability (% of DMSO)” value was 108% [at 23.2 µM].
